# Data published in PubChem BioAssay (EPA / NIEHS).
# Several values for one entry are separate records, joined by “and”; a condition that tells them apart may be missing. Identical values can stand only once. Inconclusive results are not listed. Some structures have more than one record in an assay (separate samples or runs), and their calls can disagree. Activity calls are given as the source filed them. The calls were made as follows, unless noted: active = hit-call score of the fitted dose curve at least 0.9, where 1 is the maximum; inactive = score below 0.9.
# How the values were obtained:
# [1] = BSK_BT_PBMCCytotoxicity: PBMC Cytotoxicity Assessment in the BioMAP Diversity Plus: BT Assay (AID 2284225); conditions: primary human B cells with PBMC;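 also: PBMC viability measured by Alamar Blue dye reduction fluorescence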
# In short: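 75,000 cells/well; cpd 1 h → SEB + TSST-1 (20 ng/mL final each) → 90 h → Alamar Blue 6 h → fluor. 546/580 nm. DMSO = neg. control/baseline.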
# [2] = read-out: Secreted IgG (sIgG), gene 3500; assay: BSK_BT_sIgG: BioMAP Diversity Plus: BT Assay for Secreted IgG (sIgG) Biomarker Activity (AID 2284226); conditions: primary human B cells with PBMC
# In short: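 Secreted IgG from a human primary B cell–PBMC co-culture was measured by ELISA 24 hours after dosing, with DMSO defining baseline activity.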
# [3] = read-out: Interleukin 6 (IL6), IL6 (gene 3569); assay: BSK_BT_xIL6: BioMAP Diversity Plus: BT Assay for Interleukin 6 (IL6) Biomarker Activity (AID 2284228); conditions: primary human B cells with PBMC
# In short: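 Secreted IL-6 in the primary human B cell plus PBMC system, measured by Luminex at 24 h post-chemical, DMSO as baseline. Alamar Blue viability: 75,000 cells/well, chemical 1 h before SEB/TSST-1 (20 ng/mL each), 90 h, then 6 h dye.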
# [4] = CCTE_Mundy_HCI_Cortical_Synap_Neur_Matur_NeuriteSpotCountPerNeuriteLength: CCTE's Synaptogenesis and Neurite Maturation Assay in rat cortical cells for Neurite Spot Count per Neurite Length, Mundy Lab (AID 2284210)
# In short: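 Rat primary cortical cultures, AraC added at DIV 5 to suppress glia; chemical exposure from DIV 7 to DIV 12. Fixed cells stained for MAP2 and synaptophysin plus Hoechst; synaptophysin puncta per neurite length quantified by high-content imaging, relative to DMSO.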
# [5] = CCTE_Mundy_HCI_Cortical_Synap_Neur_Matur_BPCount: CCTE's Synaptogenesis and Neurite Maturation Assay in rat cortical cells for Branch Point Count, Mundy Lab (AID 2284211)
# In short: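 Branch point number is quantified by automated imaging of fluorescently labelled neurites and synapses in rat primary cortical neurons exposed from DIV 7 to DIV 12. Activity is analysed relative to DMSO negative control.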
# [6] = CCTE_Mundy_HCI_Cortical_NOG_NeuriteCount: CCTE's Neurite Outgrowth Assay in rat cortical cells for Neurite Count, Mundy Lab (AID 2284212);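 also: cells fixed about two days after chemical exposure began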
# In short: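 Neurite number per cell from high-content imaging of betaIII-tubulin immunostaining, with Hoechst nuclear counterstain.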
# [7] = CCTE_Mundy_HCI_Cortical_NOG_NeuriteLength: CCTE's Neurite Outgrowth Assay in rat cortical cells for Neurite Length, Mundy Lab (AID 2284213);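 as to AC50: neurites imaged about 48 to 50 h after chemical exposure began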
# In short: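 Neurite length was read by high-content imaging of βIII-tubulin-labelled neurites in rat primary cortical cultures. Activity was fitted relative to DMSO.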
# [8] = CCTE_Mundy_HCI_Cortical_Synap_Neur_Matur_NeuriteLength: CCTE's Synaptogenesis and Neurite Maturation Assay in rat cortical cells for Neurite Length, Mundy Lab (AID 2284214)
# In short: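 Neurite length in rat primary cortical cultures is imaged after MAP2, synaptophysin and Hoechst staining. Dosing starts DIV 7, ending DIV 12; DMSO serves as negative control and baseline.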
# [9] = CCTE_Mundy_HCI_Cortical_Synap_Neur_Matur_NeuriteSpotCountPerNeuron: CCTE's Synaptogenesis and Neurite Maturation Assay in rat cortical cells for Neurite Spot Count per Neuron Count, Mundy Lab (AID 2284215)
# In short: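 High-content imaging counts synaptophysin puncta along MAP2-labelled neurites per neuron after chemical exposure of rat cortical cells from DIV 7 to termination at DIV 12 (AraC added DIV 5). Loss of signal relative to DMSO.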
# [10] = TAMU_PeakParms_SingleDonor1434_Chronotropy: Texas A&M University (TAMU) 1.5-hr Human Induced Pluripotent Stem Cell (iPSC)-derived Cardiomyocytes Calcium (Ca+2) Flux Assay for Cardiotoxicity: Chronotropy (changes in peak frequency) (AID 2284217); conditions: actives raise or lower the signal
# In short: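 iPSC-CMs, donor 1434; 4 conc (0.2–100 uM), 0.5% v/v DMSO, 90 min, 37C/5% CO2; Ca2+ flux fluorescence → peak.freq.avg; peak.freq.avg = 0 dropped; bidirectional fit vs DMSO; EC05 POD.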
# [11] = CCTE_Mundy_HCI_Cortical_Synap_Neur_Matur_SynapseCount: CCTE's Synaptogenesis and Neurite Maturation Assay in rat cortical cells for Synapse Count, Mundy Lab (AID 2284218)
# In short: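 Synapse count per neuron is measured in rat cortical neurons exposed to chemicals between DIV 7 and DIV 12, with glial growth arrested by AraC at DIV 5. Synaptophysin and MAP2 staining is imaged automatically; activity is fitted relative to DMSO.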
# [12] = CCTE_Mundy_HCI_hN2_NOG_NeuriteCount: CCTE's Neurite Outgrowth Assay in human hN2 cells for Neurite Count, Mundy Lab (AID 2284219; active = hit-call score of the fitted dose curve at least 0.9, where 1 is the maximum)
# In short: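 In this morphology assay, hNP1-derived neurons received test chemical 2 h post-plating and were fixed two days later in warm paraformaldehyde/sucrose containing Hoechst 33342. Neurites, labelled by rabbit anti-βIII-tubulin (1:800) and Alexa Fluor-488 (1:500), were counted automatically.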
# [13] = CCTE_Mundy_HCI_hN2_NOG_NeuriteLength: CCTE's Neurite Outgrowth Assay in human hN2 cells for Neurite Length, Mundy Lab (AID 2284220; active = hit-call score of the fitted dose curve at least 0.9, where 1 is the maximum)
# In short: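 Read-out is neurite length from high-content imaging of βIII-tubulin/Alexa Fluor-488-labelled neurons, referenced to DMSO controls.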
# [14] = CCTE_Mundy_HCI_hN2_NOG_NeuronCount: CCTE's Neurite Outgrowth Assay in human hN2 cells for Neuron Count, Mundy Lab (AID 2284221; active = hit-call score of the fitted dose curve at least 0.9, where 1 is the maximum)
# In short: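 Read-out is the number of betaIII-tubulin-positive neurons imaged by automated high-content analysis, with DMSO as negative control.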
# [15] = CCTE_Mundy_HCI_Cortical_Synap_Neur_Matur_NeuriteCount: CCTE's Synaptogenesis and Neurite Maturation Assay in rat cortical cells for Neurite Count, Mundy Lab (AID 2284222);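 as to outcome: exposure from day 7 to day 12 in vitro with readout at day 12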
# In short: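 Primary rat cortical cells were plated, treated with AraC at DIV 5, then exposed to chemicals from DIV 7 through DIV 12. After fixation and immunostaining for MAP2 and synaptophysin, imaging quantified neurites, with DMSO as the negative control.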
# [16] = CCTE_Mundy_HCI_Cortical_Synap_Neur_Matur_CellBodySpotCount: CCTE's Synaptogenesis and Neurite Maturation Assay in rat cortical cells for Cell Body Spot Count, Mundy Lab (AID 2284223)
# In short: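 High-content imaging counts synaptophysin puncta on neuronal cell bodies per neuron after MAP2/synaptophysin immunostaining. Rat primary cortical cells, glia arrested with AraC at DIV 5, were exposed DIV 7–12; signal decrease measured against DMSO.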
# [17] = IUF_NPC1b_proliferation_BrdU_72hr: Leibniz Research Institute for Environmental Medicine (IUF) 72-hour Neural Progenitor Cell Bromodeoxyuridine (BrdU) Proliferation Assay (NPC1b) (AID 2284207)
# In short: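 BrdU luminescence ELISA quantified DNA synthesis over the last 16 h of a 72 h exposure, fitted against DMSO. Primary hNPC spheres from gestational week 16-19 cortex grown with EGF/FGF at 37C, pH 7.2-7.6.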
# [18] = IUF_NPC1a_proliferation_area_72hr: Leibniz Research Institute for Environmental Medicine (IUF) 72-hour Neural Progenitor Cell Proliferation Area Assay (NPC1a) (AID 2284208)
# In short: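 Proliferation read as increase in sphere area by phase-contrast imaging over 72 h continuous compound exposure (no renewal) of hNPC spheres grown with EGF/FGF at 37C, 5% CO2. Growth-factor withdrawal served as positive control; DMSO as baseline.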
# [19] = IUF_NPC1_viability_72hr: Viability Assessment at 72 hours in the Leibniz Research Institute for Environmental Medicine (IUF) Neural Progenitor Cell Proliferation Assay (NPC1) (AID 2284209)
# In short: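 Each well receives one 0.3 mm progenitor sphere from fetal brain cortex; test chemical is added at plating and left three days. Viability comes from alamar blue fluorescence, multiplexed with LDH and BrdU readouts in the same well.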
# [20] = CCTE_Mundy_HCI_hNP1_Pro_ResponderAvgInten: CCTE's Proliferation Assay in human neuroprogenitor cells, Mundy Lab (AID 2284224; active = hit-call score of the fitted dose curve at least 0.9, where 1 is the maximum;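 also: human neural progenitor cells hNP1 derived from WA09 embryonic stem cells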)
# In short: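 Proliferation read as average intensity of BrdU-positive cells, imaged at 26.25 h post-dosing: chemical exposure started after 40–44 h culture, BrdU during final 4 h, paraformaldehyde fixation. Positive-direction fit relative to DMSO.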
compound,measurement,setting,value
Nc1ccc([N+](=O)[O-])cc1Cl,outcome,[1],inactive
same,outcome,[2],inactive
same,outcome,[3],inactive
ClC(Cl)=C(c1ccc(Cl)cc1)c1ccccc1Cl,AC50,[1],37.2 µM (active)
same,AC50,[2],29.6 µM (active)
same,AC50,[3],30 µM (active)
CCC1(c2ccccc2)C(=O)N=C(O)NC1=O (configuration not stated),outcome,[4],inactive
same,outcome,[5],inactive
same,outcome,[6],inactive
same,outcome,[7],inactive
same,outcome,[8],inactive
same,outcome,[9],inactive
same,AC50,[10],29.7 µM (active)
same,outcome,[11],inactive
same,outcome,[12],inactive
same,outcome,[13],inactive
same,outcome,[14],inactive
same,outcome,[15],inactive
same,outcome,[16],inactive
CCOP(=S)(OCC)SCn1nnc2ccccc2c1=O,outcome,[1],inactive
same,AC50,[2],20 µM (active)
same,outcome,[3],inactive
CCOP(=S)(OCC)SCSc1ccc(Cl)cc1,outcome,[1],inactive
same,AC50,[2],20 µM (active)
same,outcome,[3],inactive
NC(=O)C(F)(F)C(F)(F)F,outcome,[1],inactive
same,outcome,[2],inactive
same,outcome,[3],inactive
c1cc2c3c(cccc3c1)CC2,AC50,[10],32.2 µM (active)
CCCCOCCOP(=O)(OCCOCCCC)OCCOCCCC,outcome,[17],inactive
same,outcome,[18],inactive
same,outcome,[19],inactive
same,outcome,[1],inactive
same,outcome,[2],inactive
same,outcome,[3],inactive
CCCCC(CC)COC(=O)c1c(Br)c(Br)c(Br)c(Br)c1C(=O)OCC(CC)CCCC (configuration not stated),outcome,[1],inactive
same,outcome,[2],inactive
same,outcome,[3],inactive
Cc1ccc2c(c1N)C(=O)c1ccccc1C2=O,outcome,[1],inactive
same,outcome,[2],inactive
same,AC50,[3],0.144 µM (active)
O=C(O)C(F)(OC(F)(F)C(F)(F)C(F)(F)F)C(F)(F)F (configuration not stated),outcome,[17],inactive
same,outcome,[18],inactive
same,outcome,[19],inactive
same,outcome,[4],inactive
same,outcome,[5],inactive
same,outcome,[6],inactive
same,outcome,[7],inactive
same,outcome,[8],inactive
same,outcome,[9],inactive
same,outcome,[11],inactive
same,outcome,[15],inactive
same,outcome,[16],inactive
same,outcome,[20],inactive
same,AC50,[1],0.22 µM (active)
same,outcome,[1],inactive
same,outcome,[2],inactive
same,outcome,[3],inactive
CO/N=C(/C(=O)OC)c1ccccc1COc1ccccc1C,AC50,[17],23800 nM (active)
same,AC50,[18],31.6 µM (active)
same,outcome,[19],inactive
same,AC50,[4],3.36 µM (active)
same,AC50,[5],5.13 µM (active)
same,AC50,[6],19.1 µM (active)
same,AC50,[7],14.5 µM (active)
same,AC50,[8],6.23 µM (active)
same,AC50,[9],3.31 µM (active)
same,AC50,[11],3.28 µM (active)
same,AC50,[15],5.23 µM (active)
same,AC50,[16],3.33 µM (active)
same,outcome,[20],inactive
C=CC(=O)OCC(F)(F)C(F)F,outcome,[20],inactive
same,AC50,[1],30 µM (active) and 23.6 µM (active)
same,AC50,[2],43 µM (active) and 48.8 µM (active)
same,AC50,[3],34.1 µM (active) and 31.7 µM (active)
CC(C)(C)c1ccccc1OP(=O)(Oc1ccccc1)Oc1ccccc1,outcome,[17],inactive
same,outcome,[18],inactive
same,outcome,[19],inactive
same,outcome,[4],inactive
same,AC50,[5],2.98 µM (active)
same,AC50,[6],19 µM (active)
same,AC50,[7],21.6 µM (active)
same,AC50,[8],1.6 µM (active)
same,AC50,[9],2.07 µM (active)
same,AC50,[10],32 µM (active)
same,AC50,[11],2.69 µM (active)
same,outcome,[15],inactive
same,outcome,[16],inactive
same,outcome,[1],inactive
same,AC50,[2],13.5 µM (active)
same,AC50,[3],29.2 µM (active)
CCOP(=S)(OCC)SCSCC,AC50,[17],761 nM (active)
same,outcome,[18],inactive
same,outcome,[19],inactive
same,AC50,[4],50 µM (active) and 67.2 µM (active)
same,AC50,[5],80.7 µM (active) and 50 µM (active)
same,outcome,[6],inactive
same,outcome,[7],inactive
same,AC50,[8],78.1 µM (active) and 70.2 µM (active)
same,AC50,[9],50 µM (active)
same,AC50,[11],50 µM (active) and 67.7 µM (active)
same,AC50,[15],81.1 µM (active)
same,outcome,[15],inactive
same,AC50,[16],77.6 µM (active)
same,outcome,[16],inactive
same,outcome,[20],inactive
CCCCC(CC)COP(=O)(Oc1ccccc1)Oc1ccccc1 (configuration not stated),AC50,[17],542 nM (active)
same,outcome,[18],inactive
same,outcome,[19],inactive
same,outcome,[4],inactive
same,outcome,[5],inactive
same,outcome,[6],inactive
same,outcome,[7],inactive
same,outcome,[8],inactive
same,outcome,[9],inactive
same,outcome,[10],inactive
same,outcome,[11],inactive
same,outcome,[15],inactive
same,outcome,[16],inactive
same,AC50,[1],36.7 µM (active)
same,AC50,[2],16.1 µM (active)
same,AC50,[3],20 µM (active)
